# Measurements published in PubChem BioAssay (NCI).
# The panel holds about 83,000 compounds, 20% with a hit somewhere; the sample as a whole holds those more often.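 Step 1: grow cells in 96-well plates. Step 2: add test compound at a single concentration. Step 3: incubate 48 h. Step 4: record percent growth.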 Unmarked numbers belong to inactive results. Calls of active or inactive are those of the source. How the source made its calls: active means growth percent below 10; inactive means the rest.
# What was measured:
# Assay in all cases: NCI-60 one-dose screen, 48 h (100 = growth as untreated, 0 = no growth, -100 = all killed)
# Details in all cases: 10 µM unless noted
# NCI-H23 lung = tested on: NCI-H23 lung
# NCI-H226 lung = tested on: NCI-H226 lung
# NCI-H322M lung = tested on: NCI-H322M lung
# HOP-62 NSCLC = tested on: HOP-62 NSCLC
# NCI-H460 lung = tested on: NCI-H460 lung
# HOP-92 NSCLC = tested on: HOP-92 NSCLC
# A549/ATCC NSCLC = tested on: A549/ATCC NSCLC
# 786-0 renal = tested on: 786-0 renal
# COLO 205 colon = tested on: COLO 205 colon
SMILES,growth (NCI-H23 lung),growth (NCI-H226 lung),growth (NCI-H322M lung),growth (HOP-62 NSCLC),growth (NCI-H460 lung),growth (HOP-92 NSCLC),growth (A549/ATCC NSCLC),growth (786-0 renal),growth (COLO 205 colon)
C[C@]12CCC(=O)C=C1CC[C@H]1[C@@H]3C[C@@H](O)[C@](O)(C(=O)CO)[C@@]3(C)C[C@H](O)[C@@]12F,110%,83.1%,128%,101%,93.4%,80.3%,63.1%,111%,103%
O=C(NN1C(=O)c2cc(C(=O)O)c(C(=O)O)cc2C1=O)c1ccncc1,108%,95%,102%,99.3%,111%,4.14% (active),119%,107%,105%
COC(=O)c1cc2c(/C=C3/NC(=S)NC3=O)coc2n1C,103%,110%,87.1%,89.3%,115%,-38.5% (active),104%,98.2%,97.7%
CNCCCn1c2c(c3ccc(F)cc3c1=O)C(=O)c1cc(OC)cnc1-2,-41.5% (active),-61.2% (active),-1.98% (active),-30% (active),-37.6% (active),-12.4% (active),-71.2% (active),-38.3% (active),-33.1% (active)
COC(=O)[C@H](CCCCNC(=O)OCc1ccccc1)NC(=O)[C@@H](NC(=O)Nc1cc(C(F)(F)F)cc(C(F)(F)F)c1)C(C)C,-45.6% [100 µM] (active),39% [100 µM],19.9% [100 µM],-84.2% [100 µM] (active),-23.1% [100 µM] (active),-69.5% [100 µM] (active),45.1% [100 µM],-91.7% [100 µM] (active),-12.8% [100 µM] (active)
COc1cccc(/C=C2\Cc3ccccc3C2=O)c1,106%,107%,110%,96.4%,105%,85.7%,87%,101%,115%
Oc1c(N=Nc2nn[nH]n2)ccc2ccccc12,72.8%,81.4%,57.9%,85.4%,73%,77.1%,77.8%,102%,54%
N#Cc1c(-c2ccccc2)cc(-c2ccccc2)n(CCCCC(=O)O)c1=O,90%,91%,98.6%,90.9%,102%,93.7%,94.7%,93.7%,108%
Nc1c(C(=O)Nc2cccc(Cl)c2)sc2nc3c(cc12)C(O)CCC3 (stereo not given),29.8%,62.3%,62.3%,46.8%,11.2%,13.6%,24.7%,53.3%,5.9% (active)
COc1ccccc1NC(=O)c1sc2nc3c(cc2c1N)C(=O)CCC3,66.7%,76.2%,59.7%,100%,19.3%,37.5%,34.2%,89.1%,26.4%
C(=C1c2ccccc2-c2ccccc21)c1ccncc1,58.5%,86.8%,80.1%,56.3%,33.7%,55.9%,49.1%,58.2%,49.4%
C[C@@H]1C[C@@H]([C@@H](CC2CC(=O)NC(=O)C2)OC(=O)CC(=O)c2ccccc2)C(=O)[C@@H](C)C1,13.9%,4.07% (active),-19.5% (active),13.5%,12.1%,9.2% (active),1.76% (active),1.2% (active),10.2%
CNNc1ncnc2c1cnn2-c1ccc(S(N)(=O)=O)cc1,94.2%,91.3%,104%,85.6%,117%,41.5%,92.9%,91.7%,120%
Nc1ccc2c(c1Br)Cc1ccccc1-2,92%,104%,114%,97.8%,102%,76%,86%,107%,99.2%
COc1ccc(/C=C2\CCc3ccccc3C2=O)cc1,90.3%,103%,98.1%,85.8%,102%,84.2%,77.4%,91.5%,106%
C/C(=C\CCc1ccoc1)CC/C=C(\C)CCCNc1ccc(F)cc1,100%,88.5%,85.4%,93.6%,92.7%,96.3%,80.4%,95.1%,98.1%
Cc1ccccc1NC(=O)NC(CC(N)=O)c1ccc2c(c1)nc(-c1cccc(Oc3ccc(C(C)(C)C)cc3)c1)n2CCCN1CCCCC1C (stereo not given),64.7%,109%,65%,25.8%,-30.7% (active),13.5%,54.9%,26.7%,-65.6% (active)
CCCCCCCCCCCCCCCCNC(=O)Nc1ccc2ccccc2c1,103%,108%,110%,105%,99.2%,74.5%,107%,104%,103%
Clc1ccc(C2c3ccccc3-c3nccn32)c(Cl)c1 (stereo not given),40%,66.6%,88.1%,78.2%,88.5%,-2.6% (active),79.6%,80.8%,97.2%
COc1ccc2c3c(ccc2c1)C(=O)/C(=C\O)CC3,96.7%,106%,110%,114%,102%,96.4%,109%,103%,105%
O=C1/C(=C/c2cccc(Cl)c2)CCc2ccccc21,101%,98.5%,98.5%,105%,107%,72.6%,90.2%,94.8%,111%
CCCCCCCCCCCCCCCCCC1=NC(C)(CO)CO1 (stereo not given),98.2%,91.1%,90.4%,95.9%,103%,79.8%,89.6%,92.3%,101%
Cn1c(N2N=C(c3ccc(Cl)cc3)CC2c2ccccc2)nc(-c2ccccc2)c(C#N)c1=O (stereo not given),66.3%,74.5%,83.5%,83%,58.7%,16%,64.8%,84.4%,99.4%
CC(=O)[C@H]1CC[C@H]2[C@@H]3C[C@H](C)C4=CC(=O)CC[C@]4(C)[C@H]3C(=O)C[C@]12C,102%,104%,117%,99.1%,107%,85.3%,98.7%,112%,94.3%
CCOC(=O)CCN(c1c(Cl)ssc1=O)C(C)C,105%,112%,102%,106%,106%,97%,93.9%,98.9%,115%
O=C1Nc2ccc(Cl)cc2[C@@](C#CC2CC2)(C(F)(F)F)O1,87.8%,81.4%,80.9%,104%,102%,93.2%,70.7%,96.6%,127%
CC(=O)N1N=C(c2ccc(C(F)(F)F)cc2)CC1c1ccc2c(c1)OCO2 (stereo not given),79.2%,96.5%,84.8%,102%,85%,77.5%,91.2%,87.4%,100%
CCN1CCN(c2nc(NNC(=O)Cc3ccccc3)nc(N3CCN(C(c4ccccc4)c4ccccc4)CC3)n2)CC1,95.1%,95%,105%,74.5%,11.1%,82.9%,46.6%,64.1%,-41.3% (active)
N/C(=N\c1nc2ccccc2s1)NC(=O)Nc1ccccc1Cl,34.9%,35.3%,45%,28.6%,12.7%,139%,21.6%,36.6%,-44.4% (active)
NS(=O)(=O)c1ccc(-n2ncc3c(SCc4ccccc4)ncnc32)cc1,100%,99.8%,87.7%,66.9%,105%,43%,80.8%,85.1%,110%
